# Screening results (PubChem)
# D3 antag – D3 dopamine receptor (human) antagonism; P35462; max response, negative = inhibition, %; hit rate 2.5% among 360,000; D3R cells, DiscoveRx beta-arrestin luminescence, antagonist mode; active compounds read low; in the data active = max response below about -50%; inconclusive = no clear call, values can overlap the other calls; also: % is scaled to controls: 0 for no effect and ±100 for the full control effect
# Target sequence (P35462 whole entry, looked up): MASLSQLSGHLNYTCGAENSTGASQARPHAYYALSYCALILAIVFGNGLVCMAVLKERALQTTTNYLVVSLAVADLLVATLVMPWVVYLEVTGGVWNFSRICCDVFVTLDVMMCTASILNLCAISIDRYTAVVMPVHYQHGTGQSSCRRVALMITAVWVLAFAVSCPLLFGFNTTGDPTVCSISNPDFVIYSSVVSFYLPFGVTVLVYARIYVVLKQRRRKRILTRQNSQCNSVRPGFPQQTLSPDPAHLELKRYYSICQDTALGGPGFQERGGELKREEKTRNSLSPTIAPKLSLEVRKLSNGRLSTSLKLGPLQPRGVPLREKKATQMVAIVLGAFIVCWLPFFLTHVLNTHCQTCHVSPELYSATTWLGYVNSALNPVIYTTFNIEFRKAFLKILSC
#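 Cells plated overnight at 1500 cells/well, then exposed to library compounds with dopamine controls for 90 minutes at 37 degrees C. DiscoveRx reagent added for 30–60 minutes at room temperature; luminescence read, quantitative HTS format.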
# HepG2 viability – kills HepG2 cells in TGF-b inhibitor counter-screen. AID 588856. hit rate 0.76% among 410,000. Potency, µM (series often up to 46.1 µM), without a hit: top-dose activity change, negative = cytotoxicity, usual class: cytotoxic. HepG2 CAGA-GFP viability, ATP luminescence, 18 h; also: potency is read from the fitted curve at half-maximal effect
#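 CellTiter-Glo luminescence gave cytotoxicity after 18 hours at 37 degrees C. The cells were HepG2 CAGA-GFP in 1% FBS DMEM, stimulated with 500 pg/mL TGF-beta after compound addition. %Activity was normalised to no-cell wells (complete cell-killing) and DMSO (no toxicity), and curves were fitted and classified.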
# TGFb SMAD3 inh – inhibitors of TGF-b signaling; AID 588855; Potency, µM (titrated, usually from 46.1 µM), without a hit: at the highest dose activity, negative = inhibition, most hits filed as inhibitors; hit rate 1.2% among 410,000; HepG2 CAGA-GFP TGF-b/SMAD3 reporter, GFP fluorescence, 18 h; TGF-beta stimulated, 500 pg/mL final; also: potency is read from the fitted curve at half-maximal effect; % is scaled to controls: 0 for no effect and ±100 for the full control effect; nearly all actives have a fitted effect of over 65% in size
#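 First, reporter cells (HEPG2 CAGA-GFP) rested 2 h at 37 degrees C. Next, compounds were pinned in and TGF-beta added to 500 pg/mL final. After 18 h, GFP was imaged per cell and summed per well.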
# ATXN2 expr inh – ATXN2 expression inhibition. Potency, µM (titrated, usually from 57 µM), inactives show at the top dose activity change, negative = inhibition, actives largely listed as inhibitors. HEK-293 ATXN2-luciferase reporter, luminescence, 24 h. hit rate 0.72% among 360,000; also: potency is read from the fitted curve at half-maximal effect; % is scaled to controls: 0 for no effect and ±100 for the full control effect; nearly all actives have a fitted effect of over 55% in size
#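 qHTS (up to 57 uM final) was run with 24 h compound exposure of reporter cells at 37 °C. Each well was multiplexed: SteadyGlo luminescence measured ATXN2-luciferase expression after a fluorogenic Gly-Phe-AFC viability readout (25 uM final).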
# DRD3 agonist – D3 dopamine receptor (human) agonism; P35462; D3R DiscoveRx beta-arrestin cells, luminescence, 90 min; max activation, %; hit rate 0.58% among 410,000; in the data active = max activation above about 30%; also: 0% is about no effect
#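 Cells at 1500/well, incubated overnight, then treated with pinned compounds (dopamine as control) for 90 min at 37 degrees C. DiscoveRx reagent added for 30 - 60 minutes at room temperature; luminescence read.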
# ATXN viability – reduces viability in counter-screen for ATXN expression inhibitors; hit rate 0.49% among 400,000; S2 cells (HEK-293 line with an ATXN2-luciferase reporter) viability, CellTiter-Fluor protease fluorescence, 24 h; Potency, µM (top dose mostly 56.7 µM), actives largely listed as cytotoxic; AID 651635; also: potency is read from the fitted curve at half-maximal effect; nearly all actives have a fitted effect of over 40% in size
# Numbers without * were called inactive; i = inactive; ? = inconclusive; · = no result given; ! = not active in a repeat. Compounds with a hit are over-represented: about 4.7% of the library has one in this group of screens. Unless noted, calls follow the shape of the dose curve; as a rule, active = well fitted curve in the direction sought with a large enough effect; inconclusive = small, poorly fitted or top-dose-only effect, or another doubt; inactive = no such curve, though single readings can be large; an effect the other way counts as inactive or inconclusive.
SMILES,D3 antag,HepG2 viability,TGFb SMAD3 inh,ATXN2 expr inh,DRD3 agonist,ATXN viability
CCC1(C2CCN(C(=O)c3cc(C)cc(C)c3)CC2)NC(=O)N(CCc2scnc2C)C1=O (configuration not stated),·,·,·,·,·,i
O=C(NCCN1CCC(n2c(=O)[nH]c3ccccc32)CC1)C(c1ccccc1)c1ccccc1,-78.3*,·,·,-20.9%,-15.7,i
CN1CCN(c2ccc(NC(=O)COc3cccc4ccccc34)cc2)CC1,-27.7,-38.1%,-25.0%,-15.8%,-9.4,i
NC(=S)N/N=C\c1c2ccccc2cc2ccccc12,?,-53.4%,-12.4%,?,-16.6,?
CC(C)NC1CCC(Nc2ccnc3cc(Cl)ccc23)CC1 (configuration not stated),-3.4,-15.0%,-0.6%,?,-2.9,i
N#CC1(CCCN2CCCCC2)c2ccccc2CCc2ccccc21,-93.0*,4.6%,35.6%,·,-24.3,?
CCN(CC)CCNC(=O)c1ccc2nc(-c3ccccc3)c(-c3ccc(CN4CCC(n5c(=O)[nH]c6ccccc65)CC4)cc3)nc2c1,·,·,·,27.3µM*,·,·
O=C(CSc1nc(-c2ccc(F)cc2)[nH]c1-c1ccc(F)cc1)Nc1ccc2c(c1)OCO2,·,-68.6%,7.08µM*,?,-3.4,?
N#C/C(=C\c1ccc(OCc2ccc(C(=O)O)cc2)cc1)C(=O)N1CCOCC1,16.2,-19.6%,-13.9%,8.91µM*,12.4,i
C=C1C(=C/C=C2\CCC[C@]3(C)[C@@H]([C@H](C)/C=C/[C@H](C)C(C)C)CC[C@@H]23)C[C@@H](O)C[C@@H]1O,·,·,·,·,-6.2,·
CCc1ccc(OCC(=O)NC(NC(=S)Nc2ccc(C)cc2C)C(Cl)(Cl)Cl)cc1 (configuration not stated),-17.1,11.2µM*,11.2µM*,?,-5.2,?
CCc1ccc(OCC(O)CN2CCN(c3ccccn3)CC2)cc1 (configuration not stated),-26.8,-105.2%,?,?,24.1,?
CCS(=O)(=O)c1nc(S(=O)(=O)c2ccc(C)cc2)c(N2CCCC2)s1,-14.5,-57.3%,0.9%,3.5%,-7.9,i
COc1ccc(/C=N/NC(=O)CN2CCS(=O)(=O)CC2)cc1,-52.4*,0.2%,-14.0%,2.7%,1.7,i
Cc1cc(C)n2nc(-c3ccc(F)cc3)cc2n1,-15.1,-14.1%,-4.8%,·,4.2,i
COc1ccc(-c2noc(N3CCN(c4cccc(C)c4C)CC3)n2)cc1OC,·,-35.0%,?,?,22.1,i
CCn1c(NCc2ccc(N(C)C)cc2)nc2ccccc21,-27.9,-37.7%,11.3%,19.3%,-3.7,i
Cc1ccc(-c2nc(CS(=O)CC(=O)N3CCN(c4cccc(Cl)c4)CC3)c(C)o2)cc1 (configuration not stated),·,-12.7%,?,·,-4.7,·
CN1C(=O)c2ccccc2Sc2ccc(NC(=O)Nc3ccccc3F)cc21,·,-28.2%,-9.0%,·,-9.4,·
Cc1c(Cl)cccc1NC(=O)CN1C(=O)CSc2ccc(S(=O)(=O)N3CCCC3)cc21,·,-15.5%,-20.4%,·,-11.0,·
C=C1C(=O)c2sccc2C(c2ccc(OC)c(OC)c2)C1COC(C)=O (configuration not stated),-116.3*,4.47µM*,0.708µM*,?,-32.3,·
CC(O)(c1cccc(F)c1)c1nc(-c2ccccc2)cs1 (configuration not stated),-89.1*,-15.3%,-22.5%,-7.6%,-12.1,i
O=c1c2c(-c3ccc(Cl)cc3)csc2ncn1/N=C/c1cccc([N+](=O)[O-])c1O,-60.8*,-40.3%,-4.5%,-35.1%,-23.2,?
Cc1cc(C)[n+]2n1C(=O)C(c1ccccc1)=C2[O-],-13.4,-8.6%,-23.1%,26.2%,49.7*!,?
COc1cc(CNC(=O)CCCCC=CC(C)C)ccc1O,·,·,·,7.1%,·,·
SMILES,D3 antag,HepG2 viability,TGFb SMAD3 inh,ATXN2 expr inh,DRD3 agonist,ATXN viability
Cc1cccc(C)c1C(O)c1ncc(-c2ccc(Cl)cc2)[nH]1 (configuration not stated),6.8,-22.4%,-14.6%,-16.9%,2.4,i
COc1ccc(F)c(F)c1C(=O)c1cnc(NC2CCN(S(C)(=O)=O)CC2)nc1N,·,·,·,2.73µM*,·,·
COc1ccc(-c2cc(C(F)(F)F)nc(S(=O)(=O)CCCC(=O)Nc3ccccc3C(F)(F)F)n2)cc1OC,·,-2.7%,2.82µM*,·,-21.1,·
CCCCc1cc2c(=O)c(C(=O)OC)c[nH]c2cc1OCc1ccccc1,·,·,·,·,11.3,i
Cc1ccc([N+](=O)[O-])c(OCCn2cnc3ccccc32)c1,-17.5,-4.8%,1.0%,-30.4%,-17.5,i
NC(=S)n1[nH]c(-c2ccc([N+](=O)[O-])cc2)c(N=Nc2ccccc2[N+](=O)[O-])c1=O,-26.9,-0.8%,-12.1%,?,0.7,i
CCCCCC[N+](C)(C)CC/C=C1/c2ccccc2Sc2ccc(Cl)cc21,-105.4*,-112.6%,?,?,-9.6,?
CCC(=O)N1CCc2cc(S(=O)(=O)NCCN3CCC(C)CC3)ccc21,-90.0*,-5.0%,-0.7%,16.0%,1.0,i
COc1ccc(CNC(=O)Cn2c(=O)nc(-c3ccccc3)c3ccccc32)cc1OC,·,3.4%,0.2%,·,32.9*,·
CC(=O)c1ccc(N2C(=O)N(Cc3ccc(F)cc3)c3ccccc3S2(=O)=O)cc1,·,1.3%,0.0%,-21.3%,49.5*,i
CCC(CC)C1C(C#N)=C(N)Oc2n[nH]c(C)c21 (configuration not stated),19.1,-60.2%,9.1%,-19.1%,-7.0,i
OCCN1CCN(CCOc2cccc(Cl)c2)CC1,?,-3.0%,-1.3%,-19.0%,39.9*,i
